These results are taken from the supplement of paper PMC4709259.

Where a name gives a salt, the structure may show the parent alone. ± gives the standard deviation.

For experiment [1], the system named is Jurkat. Put plainly: mean cell size (FSC-A) relative to DMSO control (fraction of control); higher = larger cells. As to conditions: 48 h. The method in brief: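 Jurkat cells at 600 cells/µl were incubated for 1 h and then treated for 48h with the Enzo Screen-Well FDA Approved Drug Library v2.0 at 25µM, with DMSO at 0.9% (v/v) final. Compounds that reduced counts below 20% of controls were retested in 10-fold dilutions down to 25nM. Cell count and mean cell size, taken as forward scatter area, were measured by flow cytometry relative to solvent-only controls. Each plate carried 6-12 controls, and values are means of 3 biological replicates.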

Experiment [2] deals with Jurkat. Put plainly: cell count relative to DMSO control (fraction of control); higher = more cells (less growth inhibition). As to conditions: 48 h.

`COc1nc(N)nc2c1ncn2[C@@H]1O[C@H](CO)[C@@H](O)[C@@H]1O` [Nelarabine] (concentration: 25 µM) yielded a mean cell size in experiment [1] of 1.4 ± 0.014. In experiment [2], the cell count amounted to 0.201 ± 0.029.
Take `Cc1cccc(Nc2ccncc2S(=O)(=O)NC(=O)NC(C)C)c1` [Torsemide] (concentration: 25 µM): the mean cell size in experiment [1] was 1.01 ± 0.052. Besides, in experiment [2], the cell count stood at 0.866 ± 0.042.
Compound `CN1CCC(=C2c3ccccc3CC(=O)c3sccc32)CC1` [Ketotifen Fumarate] (concentration: 25 µM) had a mean cell size in experiment [1] of 0.96 ± 0.017. In experiment [2], the cell count is 0.856 ± 0.071.
The corresponding values for `O=C(N[C@H](CO)[C@H](O)c1ccc([N+](=O)[O-])cc1)C(Cl)Cl` [Chloramphenicol] (concentration: 25 µM) are 0.949 ± 0.022 and 0.819 ± 0.078.
The corresponding values for `C/C(=C\C(=O)OCCCCCCCCC(=O)O)C[C@@H]1OC[C@H](C[C@@H]2O[C@H]2[C@@H](C)[C@H](C)O)[C@@H](O)[C@H]1O` [Mupirocin] (concentration: 25 µM) are 0.928 ± 0.065 and 0.525 ± 0.18.
With `CC[C@@H]([C@H](C)O)n1ncn(-c2ccc(N3CCN(c4ccc(OC[C@@H]5CO[C@@](Cn6cncn6)(c6ccc(F)cc6F)C5)cc4)CC3)cc2)c1=O` [Posaconazole] (concentration: 25 µM), the mean cell size in experiment [1] was determined as 1.02 ± 0.032. In experiment [2], this compound showed a cell count of 1.016 ± 0.0028.
Taken in the same sequence, the figures for `CN/C(=N\CCSCc1nc[nH]c1C)NC#N` [Cimetidine] (concentration: 25 µM) were 1.02 ± 0.072 and 0.733 ± 0.17.
The corresponding values for `O=C(O)COCCN1CCN(C(c2ccccc2)c2ccc(Cl)cc2)CC1` (stereo not drawn) [Cetirizine 2HCl] (concentration: 25 µM) are 0.962 ± 0.032 and 1.01 ± 0.12.
Taken in the same sequence, the figures for `NC[C@H]1O[C@H](O[C@H]2[C@H](O)[C@@H](O[C@H]3O[C@H](CO)[C@@H](O)[C@H](N)[C@H]3O)[C@H](N)C[C@@H]2N)[C@H](O)[C@@H](O)[C@@H]1O` [Kanamycin Sulfate] (concentration: 25 µM) were 0.919 ± 0.013 and 1.06 ± 0.08.
